Test results reported in PubChem BioAssay (NCI).
Where “and” joins values, the source holds several entries; their conditions need not be identical. Identical values can stand only once. The panel holds about 83,000 compounds, 20% with a hit somewhere; the sample as a whole holds those more often.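 Assay: single dose, 48 h. Readout: percent growth (0 = no net growth; negative = cell death). Active: <10.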 Calls of active or inactive are those of the source.

System: HL-60(TB) leukemia
Assay: NCI-60 one-dose screen, 48 h (100 = growth as untreated, 0 = no growth, -100 = all killed)
Conditions: 10 µM unless noted

| SMILES | growth |
| --- | --- |
| NC(=O)c1ccc[n+]([C@@H]2O[C@H](COP(=O)([O-])OP(=O)(O)OC[C@H]3O[C@@H](n4cnc5c(N)ncnc54)[C@H](O)[C@@H]3O)[C@@H](O)[C@H]2O)c1 | 109% (inactive) |
| CCN(CC)CCCCCCNc1cc(OC)cc2cccnc12 | -57.3% (active) |
| O=C(NCc1cccc(C(F)(F)F)c1)[C@H](CCC(=O)N1CCN(C2CCCCC2)CC1)N1C(=O)[C@@H](N2C(=O)OC[C@@H]2c2ccccc2)[C@H]1/C(Cl)=C/c1ccccc1 | 5.62% (active) |
| O=S(=O)(Nc1ccc(-c2nc(-c3cccc(OCCN4CCOCC4)c3)c(-c3ccnc(Br)c3)[nH]2)cc1)c1ccccc1 | -2.01% (active) |
| CN(C)CCn1c(=O)c2c3cc4c(cc3n(CCN(C)C)c2c2ccc(Cl)cc21)OCO4 | 19.5% (inactive) |
| COC1=C(OC)C(=O)C(CCCCCCCCCC[P+](c2ccccc2)(c2ccccc2)c2ccccc2)=C(C)C1=O | -55.9% (active) |
| NS(=O)(=O)c1ccc(N2Cc3cc(Cl)ccc3OC3=C2C(=O)N(CC2CCCCC2)C3=O)cc1 | -35.9% (active) |
| CNc1ccc(O)cc1 | 103% (inactive) and 93% (inactive) |
| COc1ccc(-c2nsc3c2NC(=O)CC3c2ccc3c(c2)OCCO3)cc1 (stereo unspecified) | 13% (inactive) |
| NC1=NC(SCc2ccccc2CCl)c2ncn(Cc3ccccc3CCl)c2N1 (stereo unspecified) | -25.5% (active) |
| COc1cc2c(cc1OCCCN1CCN(CCCOc3cc4c(cc3OC)C(=O)N3C[C@H](F)C[C@H]3C=N4)CC1)N=C[C@@H]1C[C@@H](F)CN1C2=O | -28.8% (active) |
